Sampled rows, rich in hits. Any-hit rate of the full collection: about 3.1%.
E coli Lon inh – inhibitors of E. coli Lon protease, primary screen, biochemical, fluorescence polarization; P0A9M0; purified E. coli Lon protease; inhibition, % at 7.94 µM; 360,000 tested, 0.42% active; AID 602123, 2011; in the data active means inhibition above about 13%, passing the limit was not always enough;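 further: 0% = enzyme with probe and DMSO and 100% = no enzyme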
PAFAH1B2 FP inh – PAFAH1B2 enzyme inhibitors, primary screen, biochemical, fluorescence polarization, human | 340,000 tested, 1.2% active | AID 492953, 2010 | inhibition, % at 3.39 µM | recombinant PAFAH1B2, FP-rhodamine activity probe;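 active means inhibition above the mean of all tested compounds plus 3 SD, cut at about 24% in these data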;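 further: 0% = enzyme with DMSO and 100% = wells lacking PAFAH1B2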
Target sequence (P68402 whole entry, looked up): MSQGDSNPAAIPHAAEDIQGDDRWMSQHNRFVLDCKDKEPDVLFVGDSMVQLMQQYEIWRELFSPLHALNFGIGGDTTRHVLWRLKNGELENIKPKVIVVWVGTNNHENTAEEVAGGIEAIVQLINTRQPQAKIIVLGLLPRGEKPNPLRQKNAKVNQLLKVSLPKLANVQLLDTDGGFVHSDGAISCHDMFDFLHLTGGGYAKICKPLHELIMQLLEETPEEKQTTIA
PAFAH2 inh – PAFAH2 enzyme inhibitors, primary screen, biochemical, fluorescence polarization, human; recombinant PAFAH2, FP-rhodamine activity probe; Platelet-activating factor acetylhydrolase 2, cytoplasmic (Homo sapiens), Q99487; inhibition, % at 3.39 µM; 340,000 tested, 0.99% active;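 active means inhibition above the mean over all tested compounds plus 3 SD, cut at about 30% in these data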;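 further: inhibitors block probe labeling of enzyme so polarization drops; 0% = enzyme with DMSO and 100% = wells lacking PAFAH2 protein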
Rin1-Abl PPI inh – inhibitors of Rin1-Abl protein binding, primary screen, biochemical, TR-FRET | Tyrosine-protein kinase ABL1 (Homo sapiens) + Ras and Rab interactor 1 (Homo sapiens), … | inhibition, % at 7.35 µM | 360,000 tested, 0.4% active | AID 588664, 2011; in the data active means inhibition above about 5%, passing the limit was not always enough
pPAFAH inh – pPAFAH enzyme inhibitors, primary screen, biochemical, fluorescence polarization, human; 330,000 tested, 1.5% active; inhibition, % at 3.39 µM; recombinant pPAFAH, FP-rhodamine probe fluorescence polarization; Platelet-activating factor acetylhydrolase (Homo sapiens), Q13093;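 active means inhibition above the mean inhibition across the screen plus 3 SD, cut at about 25% in these data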;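 further: inhibitors block binding of the rhodamine activity-based probe so polarization drops; 0% = enzyme with DMSO and 100% = wells lacking pPAFAH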
PAFAH1B3 FP inh – PAFAH1B3 enzyme inhibitors, primary screen, biochemical, fluorescence polarization, human; 340,000 tested, 0.28% active; Platelet-activating factor acetylhydrolase IB subunit alpha1 (Homo sapiens), Q15102; recombinant PAFAH1B3, FP-rhodamine probe; inhibition, % at 3.39 µM; AID 492972, 2010;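 active means inhibition above the screen-wide average of all tested compounds plus 3 SD, cut at about 25% in these data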;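 further: 0% = enzyme with DMSO only and 100% = wells lacking PAFAH1B3 protein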
Target sequence (Q15102 whole entry, looked up): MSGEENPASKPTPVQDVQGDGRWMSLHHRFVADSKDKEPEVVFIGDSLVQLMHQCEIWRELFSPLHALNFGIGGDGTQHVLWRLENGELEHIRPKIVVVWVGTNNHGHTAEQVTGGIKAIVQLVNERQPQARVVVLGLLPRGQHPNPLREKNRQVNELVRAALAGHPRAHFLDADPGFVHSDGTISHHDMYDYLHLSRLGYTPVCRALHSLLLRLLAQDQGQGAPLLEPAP
PAFAH2 confirm – PAFAH2 enzyme inhibitors, confirmation, biochemical, fluorescence polarization, human; shares compounds with PAFAH2 inh; recombinant PAFAH2, FP-rhodamine activity probe; inhibition, % at 3.39 µM; 2,300 tested, 65% active; AID 493030, 2011;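 active means mean inhibition over three repeats above a set limit taken from the earlier primary screen, cut at about 30% in these data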;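 further: inhibitor blocks binding of rhodamine activity probe so polarization falls; 0% = enzyme with DMSO and 100% = wells lacking PAFAH2 protein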
* marks the source's active call; other numbers are inactive results; . = no result shown.

SMILES	E coli Lon inh	PAFAH1B2 FP inh	PAFAH2 inh	Rin1-Abl PPI inh	pPAFAH inh	PAFAH1B3 FP inh	PAFAH2 confirm
Cc1cc(C)n(-c2ccc(C(=O)OCC(=O)Nc3ccc(S(=O)(=O)N4CCOCC4)cc3)cc2)n1	5	2	-7	-2	7	5	.
CCOc1ccccc1-c1nnc(SCC(=O)NC2(C#N)CCCC2)o1	-3	1	5	2	3	3	.
O=C(NN=Cc1ccc(O)c(O)c1)c1ccccc1	6	.	.	7	.	.	.
O=C(Cc1ccccc1)Nc1ccc(N2CCOCC2)cc1	-2	-1	-7	1	1	-1	.
Nc1[nH]n(-c2ccccc2)c(=O)c1N=Nc1ccccc1	-9	5	4	-6	10	10	.
O=C(NNC(=O)c1cc(Cl)ccc1O)c1cccs1	5	5	77*	-2	8	9	73*
Cc1ccc(C(=O)COC(=O)c2cccs2)cc1	1	2	30*	2	2	9	21
Cc1cc(C)c(S(=O)(=O)Nc2ccccc2-c2ccccc2)c(C)c1	4	18	-4	-1	3	4	.
N#Cc1c(-c2ccco2)cc(-c2ccccc2)[nH]c1=O	-8	6	15	-3	20	10	.
Cc1[nH]c2ccc(C(=O)OCC(=O)Nc3cccc(S(N)(=O)=O)c3)cc2c1C	-10	0	69*	2	2	-1	64*
O=C(COC(=O)c1cccs1)NCc1ccco1	-8	0	45*	4	11	6	29
CC(C)(C)C(=O)OC/C(N)=N/OC(=O)c1ccc(Cl)cc1	-1	11	85*	0	10	3	65*
COCCNC(=O)C(=O)NCC1OCCN1S(=O)(=O)c1ccc(F)cc1 (configuration not stated)	-6	-4	0	2	3	9	.
O=C(COC(=O)c1cccs1)NCC1CCCCC1	-1	3	79*	2	5	4	82*
O=C1/C(=C\c2ccco2)SC(=S)N1C1CCS(=O)(=O)C1 (configuration not stated)	3	.	.	-2	23	.	.
CC1CC1C(=O)OCC(=O)Nc1cccc([N+](=O)[O-])c1 (configuration not stated)	3	6	82*	-1	-1	1	84*
COc1cc(Cl)c(C)cc1NC(=O)COC(=O)c1ccc(CN2CCCC2=O)cc1	-2	-6	43*	4	9	0	23
CNC(=S)NNC(=O)CSCc1c(Cl)cccc1Cl	0	.	.	1	8	.	.
CC(C)(C)c1ccc(-n2ncc3c2CCCC3NC(=O)CCCn2cncn2)cc1 (configuration not stated)	-4	4	1	1	.	9	.
Cc1cc(CN2CCC(n3nccc3NC(=O)c3ccccc3Cl)CC2)cc(C)c1O	-1	1	4	2	0	2	.
Cc1cc(NC(=O)COC(=O)c2ccccc2S(=O)(=O)N(C)c2ccccc2)no1	1	-1	46*	-10	2	2	1
O=C(COC(=O)/C=C/c1ccccc1)NC1CC1	-3	-1	54*	1	1	8	33*
COc1ccc(C(=O)OCC(=O)Nc2c(C)cccc2C)c(OC)c1OC	4	2	52*	-1	2	4	43*
Clc1ccc(CSc2ncnc3c2ncn3C2CCCCO2)cc1 (configuration not stated)	4	22	3	3	.	8	.
COc1ccc(Cl)cc1C(=O)OCC(=O)NC1CCCC(C)C1C (configuration not stated)	-9	7	35*	-1	.	3	26
SMILES	E coli Lon inh	PAFAH1B2 FP inh	PAFAH2 inh	Rin1-Abl PPI inh	pPAFAH inh	PAFAH1B3 FP inh	PAFAH2 confirm
CC[C@]1(C(=O)OC)[C@H]2C(=O)N(C)C(=O)[C@H]2[C@H]2CN=C(SCc3ccc(C)cc3)N21	-4	15	-3	-3	7	6	.
Cc1c(Cl)cccc1NC(=O)COC(=O)c1ccc(CN2CCCC2=O)cc1	-3	0	76*	0	7	7	67*
O=C(COC(=O)c1ccc2c(c1)OCCO2)Nc1cccc(S(=O)(=O)N2CCOCC2)c1	-5	4	65*	0	4	0	56*
O=C(CCS(=O)(=O)c1ccc(Br)cc1)N1CCN(c2ccccc2)CC1	-1	5	33*	-5	5	4	21
Cc1cccc(C)c1OCc1cc(C(=O)N2CCC(C3CCCCC3)C2)no1 (configuration not stated)	-1	-8	-7	-2	-5	-2	.
O=C(OCc1nnc(-c2ccccc2Br)o1)c1ccco1	-4	9	53*	-1	13	-4	50*
CC(=O)c1ccc2c(c1)C1C=CCC1C(c1ccc(S(=O)(=O)N3CCOCC3)cc1)N2 (configuration not stated)	-2	4	-3	-2	12	4	.
CC(=O)NCC1CCN(C(=O)C2CCC(=O)N(CCc3cccc(F)c3)C2)CC1 (configuration not stated)	-2	6	-2	2	4	2	.
CCN(CC)c1ccc(C(=O)OCC(=O)Nc2cc(C)on2)cc1	-15	0	90*	-1	16	6	66*
O=C(COC(=O)c1ccc(Cl)nc1)Nc1ccc2c(c1)CCC2	5	-8	42*	3	-2	10	32*
CN(C)S(=O)(=O)c1cccc(NC(=O)COC(=O)c2ccc3c(c2)OCO3)c1	-10	6	55*	1	7	-1	57*
CCNC(=O)C1(C)CCN(C(=O)C(c2ccccc2)c2ccccc2)C1 (configuration not stated)	-4	.	.	1	.	.	.
O=C(c1ccccc1)N1CCCc2ccccc21	-10	9	-6	-2	4	6	.
O=C(Nc1nc(-c2cc(Cl)sc2Cl)cs1)c1cccs1	8	-15	-23	-1	-26	-16	.
CNS(=O)(=O)c1cccc(C(=O)OCC(=O)Nc2ccc(OC)cc2[N+](=O)[O-])c1	1	-1	31*	-4	8	3	27
